Data on 33 compounds can be found in the supplement of paper PMC8007513.

The test system of the assay is Trichoderma virens ATCC 9645. Kind of assay: growth yield (OD600) relative to untreated control; higher = less growth inhibition. The note with it: compound concentration: 100 uM. An outline of the steps:
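Trichoderma virens ATCC 9645 spores at 15,000 spores ml^−1 in potato dextrose broth were exposed in 96-well plates to library compounds at 100 μM final, with or without a biocide at 200 ng ml^−1. After growth at 30 °C, OD600 was read at 40 h and 72 h. Values are growth relative to the control without either agent, averaged over duplicate screens.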

Molecules are shown by their SMILES. Counter-ions that a name gives are not always drawn. ± gives the standard error. Among all 1,300 compounds or so, about 75 (6%) showed an effect of 50% or more. This is one part of a sample in which strong results are shown more often than they occur.

The compound `Clc1ccc(C(Cn2ccnc2)OCc2ccsc2Cl)c(Cl)c1` (stereo not drawn) [Tioconazole] registered a growth yield (40 h) of 2.22 ± 1.6% and a growth yield (72 h) of 1.89 ± 0.84%.
The corresponding values for `CCOC(=O)c1ccc(OC(=O)CCCCCNC(=N)N)cc1` [Gabexate mesilate] are 76.6 ± 4.5% and 76 ± 3.7%.
The corresponding values for `CCCCc1oc2ccc(NS(C)(=O)=O)cc2c1C(=O)c1ccc(OCCCN(CCCC)CCCC)cc1` [Dronedarone hydrochloride] are 6.19 ± 1.8% and 1.99 ± 0.52%.
As to `Nc1nc(NC2CC2)c2ncn([C@H]3C=C[C@@H](CO)C3)c2n1` [Abacavir Sulfate], the growth yield is, setting by setting: (40 h) 97.2 ± 2.5%; (72 h) 98.48 ± 0.1%.
The corresponding values for `COc1ccc2[nH]cc(CCNC(C)=O)c2c1` [Melatonin] are 101% and 97.3%.
For the compound `CN(C)CCCN1c2ccccc2Sc2ccc(Cl)cc21` [Chlorpromazine hydrochloride], the growth yield was 68.8 ± 2.1% (40 h) and 86.52 ± 0.32% (72 h).
The corresponding values for `CO/N=C(\C(=O)N[C@@H]1C(=O)N2C(C(=O)O)=C(COC(N)=O)CS[C@H]12)c1ccco1` [Cefuroxime sodium salt] are 96.9 ± 2.9% and 89.9 ± 1.1%.
The corresponding values for `CO[C@@H]1[C@@H](OC(N)=O)[C@@H](O)[C@H](Oc2ccc3c(O)c(NC(=O)c4ccc(O)c(CC=C(C)C)c4)c(=O)oc3c2C)OC1(C)C` [Novobiocin sodium salt] are 92 ± 1.8% and 115 ± 4.7%.
The corresponding values for `COc1ccc(-c2ccc3cc(C(=O)O)ccc3c2)cc1C12CC3CC(CC(C3)C1)C2` [Adapalene] are 107 ± 1.9% and 106.6 ± 0.84%.
As for `O=C1C(O)=C([C@H]2CC[C@H](c3ccc(Cl)cc3)CC2)C(=O)c2ccccc21` [Atovaquone], the growth yield stood at 95.1 ± 4.3% (40 h) and 97.4 ± 1.6% (72 h).
The corresponding values for `CCc1oc2ccccc2c1C(=O)c1cc(Br)c(O)c(Br)c1` [Benzbromarone] are 40.7 ± 5.7% and 77.8 ± 4.8%.
The compound `Cc1cc(CC(=O)O)n(C)c1C(=O)c1ccc(Cl)cc1` [Zomepirac sodium salt] gave a growth yield (40 h) of 93.7 ± 5.7% and a growth yield (72 h) of 88 ± 3.9%.
The corresponding values for `CCC[C@H](N[C@@H](C)C(=O)N1[C@H](C(=O)O)C[C@@H]2CCCC[C@@H]21)C(=O)OCC` [Perindopril] are 101 ± 3.5% and 96.9 ± 2.5%.
The corresponding values for `C[N+](C)(CCOc1ccccc1)Cc1ccccc1.O=C([O-])c1cc2ccccc2cc1O` [Bephenium hydroxynaphthoate] are 73.2 ± 1.1% and 79.6 ± 2.2%.
As for `OCCOCCN1CCN(C2=Nc3ccccc3Sc3ccccc32)CC1` [Quetiapine hemifumarate], the growth yield came out at 108 ± 15% (40 h) and 106 ± 12% (72 h).
The corresponding values for `CCN(CC)CCOC(=O)C1(c2ccc([N+](=O)[O-])cc2)CCCC1` [Nitrocaramiphen hydrochloride] are 101% and 103.3 ± 0.52%.
Turning to `CC(=O)N1CCN(c2ccc(OCC3COC(Cn4ccnc4)(c4ccc(Cl)cc4Cl)O3)cc2)CC1` (stereo not drawn) [Ketoconazole], the growth yield by setting is: (40 h) 2.22 ± 1.3%; (72 h) 1.68 ± 0.84%.
The corresponding values for `CC[N+](CC)(CC)CCC(O)(c1ccccc1)C1CCCCC1` (stereo unspecified) [Tridihexethyl chloride] are 103 ± 6.3% and 101 ± 4.5%.
`CCOC(=O)C1=C(C)NC(C)=C(C(=O)OC)C1c1cccc(Cl)c1Cl` (stereo unspecified) [Felodipine]: the growth yield by setting is: (40 h) 92.8%; (72 h) 94.2%.
The corresponding values for `CCN(CC)CCOC(=O)C(c1ccccc1)c1ccccc1` [Adiphenine hydrochloride] are 98.8 ± 7.6% and 96.9 ± 5.5%.
The corresponding values for `CSc1ccc2c(c1)C(N1CCN(C)CC1)Cc1ccccc1S2` (stereo unspecified) [Methiothepin maleate] are 43.5 ± 3.5% and 75.4 ± 3.2%.
As to `CNC(C)CCC=C(C)C` (stereo unspecified) [Isometheptene mucate], the growth yield worked out at 99.1 ± 3.8% (40 h) and 96.2 ± 4.3% (72 h).
The corresponding values for `NS(=O)(=O)Cc1noc2ccccc12` [Zonisamide] are 104.5 ± 0.95% and 98.8 ± 1.9%.
The corresponding values for `Nc1nc(=O)c2c([nH]1)NC[C@@H](CNc1ccc(C(=O)N[C@@H](CCC(=O)O)C(=O)O)cc1)N2C=O` [Folinic acid calcium salt] are 99.8 ± 2.5% and 92 ± 4.1%.
The corresponding values for `Cc1cc2cc3c(C)cc(=O)oc3c(C)c2o1` [Trioxsalen] are 42.1 ± 0.48% and 73.7 ± 4.5%.
On to `NS(=O)(=O)c1cc2c(cc1C(F)(F)F)NCNS2(=O)=O` [Hydroflumethiazide], for which the growth yield stood at 102 ± 2.4% (40 h) and 100 ± 3.1% (72 h).
The corresponding values for `Cc1onc(-c2ccccc2)c1-c1ccc(S(N)(=O)=O)cc1` [Valdecoxib] are 107 ± 11% and 104 ± 8.3%.
Turning to `CCCCNc1ccc(C(=O)OCCN(C)C)cc1`, the growth yield (40 h) is 99.752 ± 2.2e-14% and the growth yield (72 h) is 102 ± 3.4%.
The corresponding values for `OCCN1CCN(CCCN2c3ccccc3Sc3ccc(Cl)cc32)CC1` [Perphenazine] are 59.1 ± 5.1% and 113 ± 14%.
The corresponding values for `C=C1C[C@H]2[C@@H]3C=C(C)C4=CC(=O)CC[C@]4(C)[C@H]3CC[C@]2(C)[C@@]1(OC(C)=O)C(C)=O` [Melengestrol acetate] are 96.6 ± 1.6% and 94.5 ± 2.4%.
The corresponding values for `CN(C)CCN(Cc1ccc(Cl)cc1)c1ccccn1` [Chloropyramine hydrochloride] are 98.8 ± 1.9% and 96.2 ± 2.6%.
With `N=C(NCCCCCCNC(=N)NC(=N)Nc1ccc(Cl)cc1)NC(=N)Nc1ccc(Cl)cc1` [Chlorhexidine], the growth yield was 2.7 ± 1.4% (40 h) and 2.31 ± 0.84% (72 h).
The corresponding values for `O=C(Cn1ccnc1[N+](=O)[O-])NCCO` [Etanidazole] are 101 ± 2.2% and 98 ± 1.9%.
